PMK inhibit = S. pneumoniae PMK inhibition; AID 539; inhibition, % at 10 µM; purified PMK, PK/LDH-coupled NADH absorbance 340 nm; hit rate 0.49% among 65,000;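 active = top-ranked compounds by inhibition in the single 10 µM screen, taking a fixed number of the strongest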;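 note: 0% = full reaction with DMSO carrier and 100% = background rate without enzyme reaction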
Spn DPM-DC inh = S. pneumoniae DPM-DC inhibition. purified DPM-DC, PK/LDH coupled NADH fluorescence. calls only at 10 µM. hit rate 0.49% among 65,000. AID 556;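 active = the 320 compounds with the highest percent inhibition in the single-dose primary screen, excluding strongly autofluorescent ones, cut at about 32% in these data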;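 note: kinetic rate of NADH fluorescence loss reporting ADP formed by the decarboxylase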
A340 absorber = compound absorbs light at 340 nm. compound absorbance at 340 nm, fold over control. fold change at 10 µM. 65,000 tested, under 10 active. AID 708;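 active = at 10 µM dose, initial 340 nm absorbance at least 2 fold that of control wells; inactive = change under 2 fold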;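 note: initial absorbance extrapolated from kinetic A340 decline of NADH oxidation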
NADH coupling = inhibitors of enzymes used to reach an NAD/NADH endpoint; coupled PK/LDH NADH assays, four targets; hit rate 0.02% among 65,000; IC50, µM (top dose mostly 10 µM), inactives show at the top dose inhibition;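 active = single-dose screening hits from any of four coupled enzyme assays that gave an IC50 when retested across doses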;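 note: the DPM-DC format reads NADH fluorescence rather than 340 nm absorbance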
MK inhibit = blocks S. pneumoniae mevalonate kinase | purified MK, PK/LDH-coupled NADH absorbance 340 nm | inhibition, % at 10 µM | hit rate 0.48% among 65,000 | AID 555;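 active = ranked among the strongest by inhibition in the single 10 µM screen, a fixed top-ranked set picked for dose follow-up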
Fluor 339 460 = intrinsic fluorescence of library compounds, ex339/em460 – biochemical, MLSMR library, data from DPM-DC assay, artefact control, profiling panel; compound autofluorescence, ex339/em460 nm, NADH buffer; active compounds read high; 1 = no-compound wells, NADH background; fluorescence fold increase at 10 µM; hit rate 5.5% among 65,000;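 active = at 10 µM, mean starting fluorescence two-fold or more over control wells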;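 note: signal is the first read of a kinetic run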
Numbers without * were called inactive; i = inactive; nt = no result shown; + = active, no number; [ ] = remark or other dose. Sampled rows, rich in hits. Any-hit rate of the full collection: about 6.5%.

SMILES	PMK inhibit	Spn DPM-DC inh	A340 absorber	NADH coupling	MK inhibit	Fluor 339 460
CC(=O)NC(C)C(=O)OCC(=O)Nc1ccc(Br)cc1 (stereo not given)	8	i	1.1	1%	1	1
Cc1ccc(CNC(=O)c2ccccc2NS(C)(=O)=O)cc1	7	nt	1	10%	13	4*
CCS(=O)(=O)N1CCc2cc(OC)c(OC)cc2C1	0	i	1	2%	6	1.1
CCOc1ccc2nc(C(C)O)[nH]c2c1 (stereo not given)	16	i	1.1	15%	7	1.1
Cc1cccn2cc(CCNC(=O)c3ccc(Br)o3)nc12	4	i	1	3%	5	1.1
O=C(Cn1cnc2ccccc2c1=O)NCCC(=O)N1CCN(c2ccccc2)CC1	0	i	0.98	1%	3	1.1
COc1ccccc1NC(=O)c1ccc(NC(=O)CSc2nnnn2C)cc1	21	i	0.97	4%	0	1
Cc1c(C)c2cc(Cl)c(O)c(CN3CCCC(C)C3)c2oc1=O (stereo not given)	6	nt	1.1	4%	2	2.4*
CN(C)C=Nc1ccc2nn(-c3ccccc3)nc2c1	0	nt	1.2	5%	10	2.2*
CCC1CC2(C)NC(=O)c3c(sc4c3CC(C)(C)OC4)N2C1=O (stereo not given)	3	nt	1	4%	5	2.3*
Cc1ccc(-c2c(C#N)c(N)nc3c2CCCCCC3)o1	6	nt	0.92	4%	2	2.2*
Cn1nnnc1SCCNC/C=C/c1ccccc1	0	i	1	3%	10	1.1
CCOC(=O)CC(=O)CSc1nc2c(cc1C#N)CCCCCC2	3	nt	1	2%	0	2.4*
Cc1cc(C)c2c(n1)nn1c(N3CCN(c4ccccc4C)CC3)cc(C)nc21	7	nt	1	7%	12	2.8*
O=C(NCCO)c1nc(NCCO)c2ccccc2n1	11	i	1.1	7%	5	1.1
COc1cccc2c(=O)c3c(cnn3C)n(C)c12	0	nt	1	1%	0	2.5*
Cc1cccn2c(=O)c3cc(C(=O)NC4CCCC4)c(=N)n(C4CCCC4)c3nc12	0	nt	1	2%	6	2.4*
COc1cccc2[nH]c3c(N4CCC(C(N)=O)CC4)ncnc3c12	10	nt	1.1	8%	5	3.7*
CCc1nc(NC2CCCCC2)c(C#N)c2c1COC(C)(C)C2	7	i	1	4%	4	1.8
Fc1ccc(-c2cc3nc(-c4ccccc4)cc(N4CCN(CCN5CCOCC5)CC4)n3n2)cc1	19	nt	1	10%	1	3.7*
CCN(CCNC(=O)CN1CCN(Cc2ccc(Cl)cc2)C1=O)c1ccccc1	12	i	1	6%	6	1.1
CC(C)c1nc2oc3c(NCC4CCCO4)ncnc3c2c2c1CCC2 (stereo not given)	12	i	1.1	10%	4	2.4*
CCOC(=O)N1CCN(C(=O)c2ccc(N3C(=O)c4ccccc4C3=O)cc2)CC1	1	i	1	4%	9	1.1
Cc1ccc(-c2nc3cnccn3c2Nc2ccccc2)o1	7	nt	1.1	9%	10	2.1*
CCCCn1c2nc3ccccc3nc2c2c(=N)oc(C)nc21	0	nt	1.1	5%	10	2.2*
SMILES	PMK inhibit	Spn DPM-DC inh	A340 absorber	NADH coupling	MK inhibit	Fluor 339 460
CC1CCC2(CC1)NC(=O)c1ccccc1O2 (stereo not given)	23	i	0.99	13%	10	1.1
COC(=O)c1[nH]c2ccc(C)cc2c1NC(=O)CN1CCc2cc(OC)c(OC)cc2C1	15	i	1	14%	10	2.2*
Cc1ccc(-n2cc(C(C)(C)C)[nH]c2=S)cc1	5	i	0.99	5%	9	1.1
CCCC(=O)Nc1nc2ccc(OCC)cc2s1	17	i	1	6%	1	1.1
N#Cc1nc(-c2ccco2)oc1N1CCOCC1	15	nt	1	14%	13	3.9*
CCC1(C)Cc2ccccc2-c2nc(NCCO)n(-c3ccccc3)c(=O)c21 (stereo not given)	2	nt	1.1	7%	12	2.3*
CCCCOc1ccc(C(=O)OC(C)CN(C)C)cc1 (stereo not given)	8	nt	1	7%	5	5*

Assay outcomes from PubChem.
